Screening results: PubChem BioAssay, The Scripps Research Institute Molecular Screening Center
LYPLA2 counter = LYPLA2 (human) inhibition in PME1 counter-screen; O95372; recombinant LYPLA2, FP-Rh probe fluorescence polarization; inhibition, % at 5.9 µM; 320,000 tested, 0.38% active; AID 2177;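 active = inhibition above the screen-wide mean plus 3 SD, limit set per campaign, cut at about 26% in these data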;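 note: 0% = LYPLA2 with DMSO and 100% = wells lacking LYPLA2 enzyme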
LYPLA1 counter = blocks human lysophospholipase 1, a PME1 counter-screen. O75608. recombinant LYPLA1, FP-Rh probe fluorescence polarization. inhibition, % at 5.9 µM. 320,000 tested, 0.16% active. AID 2174;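 active = inhibition above the mean of all tested compounds plus 3 SD, set per campaign, cut at about 14% in these data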;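 note: inhibitors block serine hydrolase probe labeling of LYPLA1 so polarization falls; 0% = enzyme with DMSO and 100% = wells lacking LYPLA1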
Target sequence (O75608 whole entry, looked up): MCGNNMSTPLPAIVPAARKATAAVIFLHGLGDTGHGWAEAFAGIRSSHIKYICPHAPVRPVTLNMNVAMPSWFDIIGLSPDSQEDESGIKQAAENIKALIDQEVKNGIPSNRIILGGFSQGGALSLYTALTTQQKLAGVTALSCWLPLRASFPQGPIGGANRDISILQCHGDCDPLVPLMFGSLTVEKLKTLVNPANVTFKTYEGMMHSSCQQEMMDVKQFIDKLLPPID
PME-1 inh = PME-1 (human) inhibition; Q9Y570; recombinant PME-1, FP-Rh probe fluorescence polarization; inhibition, % at 5.9 µM; 320,000 tested, 0.53% active;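 active = inhibition above the campaign mean of all compounds plus 3 SD, cut at about 26% in these data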;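 note: competitive labeling of PME-1 active site by serine hydrolase directed probe; 0% = PME-1 with DMSO and 100% = wells lacking PME-1 enzyme; inhibitors block probe labeling so polarization falls and inhibition rises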
Target sequence (Q9Y570 whole entry, looked up): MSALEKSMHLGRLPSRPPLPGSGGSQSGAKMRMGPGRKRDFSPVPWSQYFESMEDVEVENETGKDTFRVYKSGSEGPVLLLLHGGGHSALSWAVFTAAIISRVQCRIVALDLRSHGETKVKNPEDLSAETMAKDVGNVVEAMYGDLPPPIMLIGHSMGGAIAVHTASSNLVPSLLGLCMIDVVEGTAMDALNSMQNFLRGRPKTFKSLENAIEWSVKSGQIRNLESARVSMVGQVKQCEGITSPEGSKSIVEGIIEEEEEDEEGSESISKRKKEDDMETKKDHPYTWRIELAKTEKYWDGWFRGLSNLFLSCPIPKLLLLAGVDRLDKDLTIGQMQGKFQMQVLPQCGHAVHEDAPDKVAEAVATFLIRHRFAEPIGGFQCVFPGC
PREPL inhibitor = inhibits the human prolyl oligopeptidase-like enzyme | recombinant PREPL, fluorescence polarization activity-based probe | inhibition, % at 5.96 µM | Q4J6C6 | 320,000 tested, 0.68% active; in the data active = inhibition above about 43%;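 note: 0% = enzyme with DMSO and 100% = wells lacking enzyme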
Fam108B inh = counter-screen for RBBP9 inhibitors: inhibitors of mouse Fam108B | 300,000 tested, 0.33% active | recombinant Fam108B, FP-Rh probe fluorescence polarization | AID 1947 | inhibition, % at 9.51 µM;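 active = inhibition above the screen mean inhibition plus 3 SD, computed separately per campaign, cut at about 18% in these data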;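 note: inhibitors lower polarization as less probe binds the enzyme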
LYPLA2 confirm = counter-screen for PME1 inhibitors: confirmation of human LYPLA2 inhibitors. shares compounds with LYPLA2 counter. inhibition, % at 5.9 µM. recombinant LYPLA2, FP-Rh probe fluorescence polarization. 1,100 tested, 72% active;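 active = mean inhibition across replicates above the hit cutoff set in the primary screen, cut at about 26% in these data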;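 note: blocked labeling of the enzyme by serine hydrolase FP-Rh probe lowers polarization; 0% = enzyme with DMSO and 100% = wells lacking LYPLA2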
LYPLA2 gel ABPP = blocks human acyl-protein thioesterase 2 in gel ABPP | shares compounds with LYPLA2 counter | rhLYPLA2 in mouse brain proteome, gel ABPP FP-Rh | inhibition, % at 20 µM | 150 tested, 30% active | AID 652029;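 active = inhibition of LYPLA2 enzyme probe labeling above about 50%, limit read from the data; inactive = inhibition below that limit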;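 note: loss of FP-Rh probe labeling of the LYPLA2 gel band measured as band density; 0% = DMSO only control band and 100% = blank gel background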
Active calls of the source: *. Shown are actives, neighbours in structure and some others; about 1.3% of the full set was active somewhere.

Screening Cc1cc(C)n(CCC(=O)N2CCCC(N3CCN(c4cccc(Cl)c4)CC3)C2)n1 (configuration not stated) returned LYPLA2 counter 6.5, LYPLA1 counter 1.7, PME-1 inh 0.5, PREPL inhibitor 13.5 and Fam108B inh -0.5.
For COCc1cc(CN2CCCC2)c(O)c2ncccc12 the results were LYPLA2 counter 6.2, LYPLA1 counter -2.8, PME-1 inh -0.4, PREPL inhibitor 8.4 and Fam108B inh 4.8.
For Cc1ccc(Oc2coc3cc(OC(=O)c4cccs4)ccc3c2=O)cc1 the results were LYPLA2 counter 48.1*, LYPLA1 counter 1.5, PME-1 inh -5.5, PREPL inhibitor 38.6, Fam108B inh -5.5 and LYPLA2 confirm 43.8*.
`Cc1noc(C)c1CN1C(=O)c2ccccc2C1=O` gave LYPLA2 counter -4.9, LYPLA1 counter -3.0, PME-1 inh -4.8, PREPL inhibitor 3.9 and Fam108B inh 0.5.
For Cc1ncc([N+](=O)[O-])n1CC(=O)Nc1ccc(F)c(F)c1 the results were LYPLA2 counter 66.6*, LYPLA1 counter 1.4, PME-1 inh -6.2, PREPL inhibitor 7.1, Fam108B inh 2.0, LYPLA2 confirm 59.8* and LYPLA2 gel ABPP 44.0.
`Cc1ccc(C(=O)Nc2cccc(C(=O)NC3CCCCC3)c2)cc1` gave LYPLA2 counter 30.1*, LYPLA1 counter -2.0, PME-1 inh 0.5, PREPL inhibitor 19.8, Fam108B inh -1.8 and LYPLA2 confirm 30.9*.
For C[C@H](CO)N1C[C@H](C)[C@@H](CN(C)S(C)(=O)=O)Oc2ccc(NC(=O)CCC(F)(F)F)cc2C1=O the results were PREPL inhibitor -2.0.
Screening COc1ccc(N2CCN(CCCNC(=O)c3cc4sccc4n3C)CC2)cc1 returned LYPLA2 counter 33.1*, LYPLA1 counter 4.5, PME-1 inh -0.6, PREPL inhibitor 24.4, Fam108B inh 1.2 and LYPLA2 confirm 32.1*.
Screening CN(Cc1nc(-c2ccncc2)no1)S(=O)(=O)c1ccccc1 returned LYPLA2 counter 1.8, LYPLA1 counter 3.3, PME-1 inh -0.4, PREPL inhibitor -12.1 and Fam108B inh -0.4.
`COc1ccc(C(=O)NC(=S)Nc2ccc(Cc3ccncc3)cc2)cc1` gave LYPLA2 counter 31.9*, LYPLA1 counter -1.4, PME-1 inh 1.4, PREPL inhibitor -8.6, Fam108B inh -3.6 and LYPLA2 confirm 35.0*.
O=C(CC1C(=O)NCCN1C(=O)c1ccccc1)Nc1cc(Cl)ccc1Cl (configuration not stated) was read as LYPLA2 counter -4.3, LYPLA1 counter 1.2, PME-1 inh 3.0, PREPL inhibitor -4.7 and Fam108B inh -1.1.
Screening O=C(Cn1cnc2ccccc2c1=O)c1ccc(OC(F)F)cc1 returned LYPLA2 counter 52.0*, LYPLA1 counter 0.1, PME-1 inh -5.6, PREPL inhibitor 1.2, Fam108B inh 2.0, LYPLA2 confirm 66.8* and LYPLA2 gel ABPP 70.0*.
COc1cccc(CCN2CCC(CNS(=O)(=O)c3cc(-c4cc(C)no4)ccc3C)CC2)c1 was read as LYPLA2 counter 28.4*, LYPLA1 counter 2.0, PME-1 inh -3.1, PREPL inhibitor -18.3, Fam108B inh -1.4 and LYPLA2 confirm 35.1*.
For CC12CCC(c3c(C(=O)N4CCOCC4)nn(-c4ccccc4)c31)C2(C)C (configuration not stated) the results were LYPLA2 counter 27.6*, LYPLA1 counter 6.7, PME-1 inh 3.6, PREPL inhibitor 6.0, Fam108B inh -0.6 and LYPLA2 confirm -3.5.
For O=C(NCCc1ccc(Cl)cc1)C1CCCN1C(=O)Nc1ccc(F)cc1 (configuration not stated) the results were LYPLA2 counter -7.3, LYPLA1 counter -1.5, PME-1 inh 9.2, PREPL inhibitor 3.8 and Fam108B inh 1.1.
`CCN1CCN(c2nc3c(c(=O)[nH]c(=O)n3C)n2CCSc2nc3ccccc3s2)CC1` gave LYPLA2 counter 1.4, LYPLA1 counter 1.0, PME-1 inh -3.5, PREPL inhibitor 39.7 and Fam108B inh -3.2.
For Cc1ncc([N+](=O)[O-])n1CC(=O)Nc1ccc(Cl)cc1 the results were LYPLA2 counter 47.1*, LYPLA1 counter -0.7, PME-1 inh 0.7, PREPL inhibitor 9.6, Fam108B inh -3.1, LYPLA2 confirm 50.9* and LYPLA2 gel ABPP 34.0.
O=C(c1ccc(Oc2ccccc2)cc1)C1CCCN(C(=O)c2cnccn2)C1 (configuration not stated) was read as LYPLA2 counter 14.6, LYPLA1 counter 1.5, PME-1 inh 3.0, PREPL inhibitor 23.6 and Fam108B inh 1.2.
`CC(C)C[C@H](NC(=O)N1CCn2c1nc1ccccc12)C(=O)NCC1CCCO1` (some centres not stated) gave LYPLA2 counter 10.2, LYPLA1 counter 3.3, PME-1 inh 3.9, PREPL inhibitor 1.5 and Fam108B inh -2.9.
`C=CCOc1ccccc1CN1CCC(Oc2ccc(C(=O)N3CCCCC3)cc2)CC1` gave LYPLA2 counter 2.1, LYPLA1 counter 4.0, PME-1 inh 2.7, PREPL inhibitor 10.1 and Fam108B inh 0.9.
Screening Cc1cc(=O)oc2cc(Oc3ccc([N+](=O)[O-])cc3[N+](=O)[O-])ccc12 returned LYPLA2 counter 36.5*, LYPLA1 counter 6.4, PME-1 inh 9.9, PREPL inhibitor 19.2, Fam108B inh 5.2 and LYPLA2 confirm 40.5*.
For CCCS(=O)(=O)c1nc(S(=O)(=O)c2ccc(C)cc2)c(N2CCN(CCO)CC2)s1 the results were LYPLA2 counter -1.8, LYPLA1 counter -3.9, PME-1 inh -2.6, PREPL inhibitor 12.0 and Fam108B inh 0.5.
Screening COc1cc(/C=C(/C#N)c2ccc(F)cc2)ccc1Oc1ccc([N+](=O)[O-])cn1 returned LYPLA2 counter 46.5*, LYPLA1 counter -3.3, PME-1 inh -5.9, PREPL inhibitor 10.7, Fam108B inh -0.1, LYPLA2 confirm 51.2* and LYPLA2 gel ABPP 19.0.
O=C1Nc2ccc([N+](=O)[O-])cc2OC1CCN1CCN(Cc2ccc3c(c2)OCO3)CC1 (configuration not stated) was read as LYPLA2 counter 71.7*, LYPLA1 counter 0.8, PME-1 inh 8.7, PREPL inhibitor 17.8, Fam108B inh 1.3, LYPLA2 confirm 78.9* and LYPLA2 gel ABPP 61.0*.
CC(C)NC(=O)CCCc1c[nH]c2ccccc12 was read as LYPLA2 counter -0.7, LYPLA1 counter 2.8, PME-1 inh -3.1, PREPL inhibitor 7.3 and Fam108B inh -1.1.
For [2H]C([2H])(CCOS(N)(=O)=O)c1ccccc1 the results were LYPLA2 counter 3.5, LYPLA1 counter 0.7, PME-1 inh -3.5, PREPL inhibitor 4.4 and Fam108B inh 4.4.
